Screens: PubChem BioAssay, several laboratories
Y pestis TopoI: Yersinia pestis topoisomerase I inhibitors, primary screen, biochemical, cleavage product accumulation, plate reader, single point | DNA topoisomerase I (Yersinia pestis CO92) | Y. pestis Topo-I cleavage product accumulation | activity, % at 10 µM | 0.064% of 360,000 active; in the data active = activity above about 50%, passing the limit was not always enough; inconclusive = no clear call, values can overlap the other calls
BH1578 lux ind: inducers of Vibrio cholerae quorum light production without autoinducers, primary screen, BH1578 luxS cqsA deficient, single point | AID 588436, 2011 | V. cholerae BH1578 lux reporter, luminescence, 6 h | activation, % at 18.7 µM | 0.16% of 350,000 active; in the data active = activation mostly above about 9.7%, no sharp cut-off; inconclusive = no clear call, values can overlap the other calls; inactive = mostly below about 3.7%
VHR inh abs: VHR1 phosphatase inhibitors, primary screen, biochemical, absorbance, uHTS; inhibition, % at 13.3 µM; AID 1654, 2009; recombinant VHR phosphatase, pNPP absorbance; Dual specificity protein phosphatase 3 (Homo sapiens), P51452; 0.52% of 290,000 active; in the data active = inhibition above about 50%
BioA inh-1: M. tuberculosis BioA enzyme inhibitors, primary screen, biochemical, plate reader, single point, HTS. purified M. tuberculosis BioA enzyme. inhibition, % at 9.99 µM. 0.096% of 360,000 active. AID 602481, 2012; in the data active = inhibition above about 40%; inconclusive = no clear call, values can overlap the other calls
TcdB GH inh: TcdB glycohydrolase inhibitors, primary screen, biochemical, single point, plate reader; inhibition, % at 9.99 µM; Toxin B (Clostridioides difficile), P18177; 0.24% of 350,000 active; AID 652162, 2013; TcdB glycohydrolase enzymatic assay; in the data active = inhibition above about 10%
BioA inh-2: Mtb BioA enzyme inhibitors, dose response, biochemical, plate reader, cherry-pick samples, set 03. 310 tested, under 10 active. AID 651679, 2012. purified BioA enzyme. shares compounds with BioA inh-1. max activity, %;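 also: top concentration of the dilution series was 10 µM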
Target sequence (P9WQ81 whole entry, looked up): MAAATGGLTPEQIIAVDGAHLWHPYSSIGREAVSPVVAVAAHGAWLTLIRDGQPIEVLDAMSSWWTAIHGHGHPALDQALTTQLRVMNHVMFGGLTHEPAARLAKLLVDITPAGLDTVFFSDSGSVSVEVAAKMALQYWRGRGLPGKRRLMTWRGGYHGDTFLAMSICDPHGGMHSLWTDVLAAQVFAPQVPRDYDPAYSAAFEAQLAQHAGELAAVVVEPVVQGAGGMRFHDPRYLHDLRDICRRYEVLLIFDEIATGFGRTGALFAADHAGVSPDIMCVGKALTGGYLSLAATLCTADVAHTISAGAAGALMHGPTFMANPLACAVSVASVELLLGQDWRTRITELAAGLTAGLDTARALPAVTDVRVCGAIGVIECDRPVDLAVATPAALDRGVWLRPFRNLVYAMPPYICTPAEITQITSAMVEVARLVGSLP
HepG2 tox 2: cytotoxicity in HepG2 cells, dose response, cytotoxicity control, cell-based, plate reader, cherry-pick, two tests; shares compounds with BioA inh-1; AID 651898, 2012; 310 tested, under 10 active; max activity, %
3T3 cytotox 5: cytotoxicity in NIH3T3 fibroblasts, dose response, cytotoxicity control, cell-based, plate reader, cherry-pick, two tests | 310 tested, under 10 active | shares compounds with BioA inh-1 | activity change, negative = cytotoxicity, % at 26 µM
Numbers stand for hits; 0 = inactive; ? = inconclusive; - = no result shown. Sampled rows, rich in hits. Any-hit rate of the full collection: about 0.73%. Unless noted, no rule for the calls is given here.

SMILES	Y pestis TopoI	BH1578 lux ind	VHR inh abs	BioA inh-1	TcdB GH inh	BioA inh-2	HepG2 tox 2	3T3 cytotox 5
C[C@H](NC(=O)C[C@H]1C[C@H]2c3cc(NC(=O)Nc4ccc(C(F)(F)F)cc4)ccc3O[C@H]2[C@@H](CO)O1)c1ccccc1	-	-	-	0	0	-	-	-
O=C(O)CN1C(=O)/C(=C\c2cc(Br)ccc2OCc2ccc([N+](=O)[O-])cc2)SC1=S	0	0	0	62	0	0	?	?
O=C(NC1CCCc2c1cnn2-c1cc(F)cc(F)c1)c1cc[n+]([O-])cc1 (stereo not drawn)	0	0	0	0	0	-	-	-
CNC(=O)C[C@H]1CC[C@@H]2[C@H](COC[C@@H](O)CN2C(=O)Nc2ccc(Cl)c(Cl)c2)O1	-	-	-	83	0	0	0	0
O=C(Nc1cccnc1)c1ccc(N2CCOCC2)c([N+](=O)[O-])c1	0	0	0	49	0	0	0	0
CC1CN(C(C)C)C(=S)NC1=O (stereo not drawn)	0	-	-	-	0	-	-	-
C[C@H]1CCCCO[C@H](CN(C)C(=O)Cc2ccccc2)[C@@H](C)CN([C@@H](C)CO)C(=O)c2cc(NC(=O)C3CCCCC3)ccc2O1	-	-	-	0	-	-	-	-
COc1ccc(CCNC(=O)c2cnc3n(c2=O)CCS3)cc1OC	0	0	0	48	-	0	0	0
Cc1noc(C)c1NC(=O)Nc1cccc2c1O[C@@H](CN(C)S(=O)(=O)c1cccs1)[C@H](C)CN([C@@H](C)CO)C2=O	-	-	-	0	-	-	-	-
COc1cccc(NC(=O)N2C[C@H](O)COC[C@@H]3O[C@@H](CC(=O)N(C)C)CC[C@H]32)c1	-	-	-	99	0	0	0	0
Cn1c(O)c(C=NC2CCN(Cc3ccccc3)CC2)c(=O)[nH]c1=O	0	0	0	-	0	-	-	-
Cc1ccc(S(=O)(=O)Nc2ccc3c(c2)C(=O)N([C@@H](C)CO)C[C@H](C)[C@H](CN(C)Cc2ccc(C(=O)O)cc2)OCCCC[C@H](C)O3)cc1	-	-	-	0	0	-	-	-
c1ccc(Cn2nnc3c(N4CCOCC4)ncnc32)cc1	0	0	0	0	0	-	-	-
C[C@H](CO)N1C[C@H](C)[C@H](CN(C)S(=O)(=O)c2ccc(F)cc2)OCCCC[C@H](C)Oc2ccc(NS(C)(=O)=O)cc2C1=O	-	-	-	0	0	-	-	-
CCCNC(=O)N1[C@H](CNC(=O)CC)[C@@H](c2ccc(C3=CCCC3)cc2)[C@@H]1CO	-	-	-	0	0	-	-	-
CC1=CC2=NC(=O)/C(=C\c3cc(C)n(-c4ccccc4F)c3C)C(=N)N2O1	0	0	0	41	0	0	0	0
C[C@@H]1CN([C@H](C)CO)C(=O)c2cccc(N(C)C)c2O[C@H]1CN(C)C(=O)Nc1ccc(C(F)(F)F)cc1	-	-	-	0	0	-	-	-
CN(C)CCCNC(=S)N(CCCO)Cc1cc2cc3c(cc2[nH]c1=O)OCO3	0	0	0	0	0	-	-	-
CO[C@H]1CN(C)C(=O)c2cc(NC(=O)C3CCCC3)ccc2OC[C@@H](C)N(C)C[C@H]1C	-	-	-	0	0	-	-	-
CCOC(=O)C1CCN(C(=O)Nc2ccc3snnc3c2)CC1	0	0	0	72	0	0	0	0
Cc1cccc(-c2nnc(SCC#N)n2-c2ccccc2)c1	0	0	0	44	-	0	0	0
CO[C@H]1CN(C)C(=O)c2cc(NS(=O)(=O)c3ccc(Oc4ccccc4)cc3)ccc2OC[C@@H](C)NC[C@@H]1C	-	-	-	0	0	-	-	-
COc1cc(SC)ccc1C(=O)OCC(=O)NC(=O)NC(C)C	0	0	0	-	0	-	-	-
Cc1ccc(Cc2c(C)nc3nc(SCC(=O)NCCCN4CCCCC4)nn3c2C)cc1	0	0	0	54	0	0	0	0
COc1ccccc1C(=O)Nc1ccc2c(c1)OC[C@@H](C)N(C)C[C@H](C)[C@@H](OC)CN(C)C2=O	-	-	-	0	0	-	-	-
SMILES	Y pestis TopoI	BH1578 lux ind	VHR inh abs	BioA inh-1	TcdB GH inh	BioA inh-2	HepG2 tox 2	3T3 cytotox 5
COc1ccc(-c2cc(NC=O)c3ncc(-c4cccc(C(=O)N(C)C)c4)n3c2)cn1	0	0	-	42	0	0	0	0
O=C(C[C@@H]1C[C@H]2c3cc(NC(=O)C4CCC4)ccc3O[C@H]2[C@@H](CO)O1)NCc1ccc(Cl)cc1	-	-	-	0	0	-	-	-
CN1c2ccc(-c3cccc(F)c3)cc2[C@H]2[C@H](CCN2C(=O)C2CC2)[C@H]1CO	-	-	-	41	0	0	0	0
Cc1ccc(-c2ccc3c(c2)O[C@@H](CN(C)Cc2ccncc2)[C@H](C)CN([C@H](C)CO)S3(=O)=O)cc1	-	-	-	0	0	-	-	-
COCCNC(=O)C[C@@H]1CC[C@H]2[C@@H](COC[C@H](O)CN2C(=O)c2cc(Cl)cc(Cl)c2)O1	-	-	-	0	0	-	-	-
Cc1c(C(N)=O)sc(N)c1C(=O)OC(C)C	0	0	0	92	-	0	0	0
O=C(NC1CCCc2c1cnn2-c1cc(F)cc(F)c1)c1ccc[n+]([O-])c1 (stereo not drawn)	0	0	0	65	0	0	0	0
